Measured values published in PubChem BioAssay (EPA / NIEHS).
Values joined by “and” are separate entries in the source; they are usually repeats but may differ in a detail not shown here. Identical values can stand only once. A structure can be active in one record and inactive in another. Active and inactive are the calls of the source. Rule for the calls: active = hit-call score of the fitted dose curve at least 0.9, where 1 is the maximum; inactive = score below 0.9.

Read-out: not listed separately
Experiment: BSK_MyoF_SRB: Viability Assessment in the BioMAP Diversity Plus: MyoF Assay (AID 2284267);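 note: total protein by SRB absorbance in parallel cultures as cytotoxicity measure; cells assessed 24 h after compound addition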
Details: primary human lung fibroblasts
Outline: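 Cytotoxicity read-out: after 10% TCA fixation, parallel human lung fibroblast cultures were stained with 0.1% SRB at 24 h post-dosing and read at 560 nm; DMSO served as baseline.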

**Q.** With `O=C(O)C(F)(F)C(F)(F)C(F)(F)C(F)(F)C(F)(F)C(F)(F)C(F)(F)C(F)(F)C(F)(F)F` as the molecule, how does the AC50 read?
**A.** The AC50 was 50 µM (active) and 38.9 µM (active).

**Q.** Which outcome does the source give for `O=S(=O)(O)C(F)(F)C(F)(F)C(F)(F)C(F)(F)C(F)(F)C(F)(F)F` here?
**A.** Its outcome is “inactive”.

**Q.** For `O=S(=O)(O)C(F)(F)C(F)(F)C(F)(F)C(F)(F)F`, which outcome is on record?
**A.** Its outcome is “inactive”.

**Q.** With `NS(=O)(=O)C(F)(F)C(F)(F)C(F)(F)C(F)(F)C(F)(F)C(F)(F)C(F)(F)C(F)(F)F` as the molecule, how does the AC50 read?
**A.** Its AC50 is 43.1 µM (active) and 42.8 µM (active).

**Q.** Which AC50 does the source give for `Oc1c(Cl)c(Cl)c(Cl)c(Cl)c1Cl` here?
**A.** Its AC50 is 6.05 µM (active).

**Q.** With `O=C(O)C(F)(F)C(F)(F)C(F)(F)C(F)(F)C(F)(F)F` as the molecule, how does the outcome read?
**A.** The outcome was “inactive”.

**Q.** With `O=C(O)C(F)(F)C(F)(F)C(F)(F)C(F)(F)C(F)(F)C(F)(F)C(F)(F)C(F)(F)F` as the molecule, how does the outcome read?
**A.** Its outcome is “inactive”.

**Q.** Which outcome does the source give for `Sc1ccccc1` here?
**A.** Its outcome is “inactive”.

Read-out: Matrix Metallopeptidase 1 (MMP1), MMP1 (gene 4312)
Experiment: BSK_MyoF_MMP1: BioMAP Diversity Plus: MyoF Assay for Matrix Metallopeptidase 1 (MMP1) Biomarker Activity (AID 2284268)
Details: primary human lung fibroblasts
Outline: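 ELISA readout of MMP1 in primary human lung fibroblast cultures, 24 h post-dosing. Gain of signal versus DMSO vehicle control defines activity. Parallel SRB staining (0.1% after 10% TCA fixation, 560 nm) flags overt cytotoxicity.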

**Q.** Which AC50 does the source give for `O=C(O)C(F)(F)C(F)(F)C(F)(F)C(F)(F)C(F)(F)C(F)(F)C(F)(F)C(F)(F)C(F)(F)F` here?
**A.** The AC50 was 45 µM (active).

**Q.** What about the outcome of the same molecule?
**A.** The outcome was “inactive”.

**Q.** Which outcome does the source give for `O=S(=O)(O)C(F)(F)C(F)(F)C(F)(F)C(F)(F)C(F)(F)C(F)(F)F` here?
**A.** Its outcome is “inactive”.

**Q.** For `O=S(=O)(O)C(F)(F)C(F)(F)C(F)(F)C(F)(F)F`, which outcome is on record?
**A.** The outcome was “inactive”.

**Q.** For `NS(=O)(=O)C(F)(F)C(F)(F)C(F)(F)C(F)(F)C(F)(F)C(F)(F)C(F)(F)C(F)(F)F`, which outcome is on record?
**A.** Its outcome is “inactive”.

**Q.** With `Oc1c(Cl)c(Cl)c(Cl)c(Cl)c1Cl` as the molecule, how does the AC50 read?
**A.** Its AC50 is 11.5 µM (active).

**Q.** For `O=C(O)C(F)(F)C(F)(F)C(F)(F)C(F)(F)C(F)(F)F`, which outcome is on record?
**A.** The outcome was “inactive”.

**Q.** Which outcome does the source give for `O=C(O)C(F)(F)C(F)(F)C(F)(F)C(F)(F)C(F)(F)C(F)(F)C(F)(F)C(F)(F)F` here?
**A.** The outcome was “inactive”.

**Q.** For `Sc1ccccc1`, which outcome is on record?
**A.** The outcome was “inactive”.

Read-out: TIMP metallopeptidase inhibitor 1 (TIMP1), TIMP1 (gene 7076)
Experiment: BSK_MyoF_TIMP1: BioMAP Diversity Plus: MyoF Assay for TIMP metallopeptidase inhibitor 1 (TIMP1) Biomarker Activity (AID 2284269)
Details: primary human lung fibroblasts
Outline: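 ELISA read-out of TIMP-1 from primary human lung fibroblast cultures 24 h after compound dosing; gain of signal relative to DMSO vehicle baseline defines activity.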

**Q.** Which AC50 does the source give for `O=C(O)C(F)(F)C(F)(F)C(F)(F)C(F)(F)C(F)(F)C(F)(F)C(F)(F)C(F)(F)C(F)(F)F` here?
**A.** Its AC50 is 50.6 µM (active) and 37.4 µM (active).

**Q.** For `O=S(=O)(O)C(F)(F)C(F)(F)C(F)(F)C(F)(F)C(F)(F)C(F)(F)F`, which outcome is on record?
**A.** The outcome was “inactive”.

**Q.** Which outcome does the source give for `O=S(=O)(O)C(F)(F)C(F)(F)C(F)(F)C(F)(F)F` here?
**A.** Its outcome is “inactive”.

**Q.** With `NS(=O)(=O)C(F)(F)C(F)(F)C(F)(F)C(F)(F)C(F)(F)C(F)(F)C(F)(F)C(F)(F)F` as the molecule, how does the AC50 read?
**A.** The AC50 was 35.1 µM (active) and 21.5 µM (active).

**Q.** Which AC50 does the source give for `Oc1c(Cl)c(Cl)c(Cl)c(Cl)c1Cl` here?
**A.** The AC50 was 9.53 µM (active).

**Q.** Which outcome does the source give for `O=C(O)C(F)(F)C(F)(F)C(F)(F)C(F)(F)C(F)(F)F` here?
**A.** Its outcome is “inactive”.

**Q.** For `O=C(O)C(F)(F)C(F)(F)C(F)(F)C(F)(F)C(F)(F)C(F)(F)C(F)(F)C(F)(F)F`, which outcome is on record?
**A.** Its outcome is “inactive”.

**Q.** Which outcome does the source give for `Sc1ccccc1` here?
**A.** Its outcome is “inactive”.

Read-out: Matrix Metallopeptidase 1 (MMP1), MMP1 (gene 4312)
Experiment: BSK_BF4T_MMP1: BioMAP Diversity Plus: BF4T Assay for Matrix Metallopeptidase 1 (MMP1) Biomarker Activity (AID 2284270)
Details: primary human bronchial epithelial cells with fibroblasts
Experimental: BSK_BF4T is a cell-based, multiplexed-readout assay that uses bronchial epithelial cells and dermal fibroblasts, a human vascular primary cell, with measurements taken at 24 hours after chemical dosing in a microplate: 96-well plate.BSK_BF4T_MMP1 is an assay component measured in the BSK_BF4T assay. It measures MMP-1 antibody related to regulation of gene expression using ELISA technology.Data from the assay component BSK_BF4T_MMP1 was analyzed at the endpoint, BSK_BF4T_MMP1, in the positive analysis fitting direction relative to DMSO as the negative control and baseline of activity. Using a type of binding reporter, gain or loss-of-signal activity can be used to understand protein changes. To generalize the intended target to other relatable targets, this assay endpoint is annotated to the 'protease' intended target family, where the subfamily is 'matrix metalloproteinase'.
The levels of cell surface (or secreted, indicated by the prefix "s") biomarker endpoints were measured by ELISA. Overt cytotoxicity to cells in confluent adherent cultures (all systems other than the BT system) was assessed by measuring total protein levels using sulforhodamine B (SRB) staining in parallel cultures at the time of biomarker measurements, indicated as SRB endpoints. For proliferation assays for adherent cell types, individual cell types are cultured at sub-confluence and relative cell numbers quantified by SRB staining at time points optimized for each system (48 h: 3C and CASM3C systems; 72 h: BT and HDF3CGF systems; 96 h: SAg system). SRB was performed by staining cells with 0.1% SRB after fixation with 10% TCA and reading wells at 560 nm.Viability and proliferation of PBMC (T cells) was quantified by Alamar Blue reduction for the SAg and BT systems. For PBMC viability (referred to as PBMC Cytotoxicity within the assay endpoint names), cells were plated (75,000/well in a 96-well plate) and then chemical samples added for 1 h before addition of activators, SEB and TSST-1 (20 ng/mL final concentration each). Cells were incubated for 90 h. Then, Alamar Blue (20 uL/well) (Invitrogen, Cat DAL1100) was added for 6 h, and the plates were read with a fluorescence microplate reader at 546/580 nm (excitation/emission). For PBMC proliferation, cells were plated and activated as above but incubated for only 16 h prior to addition of Alamar Blue. Plates were read after 6 h.

**Q.** Which AC50 does the source give for `O=C(O)C(F)(F)C(F)(F)C(F)(F)C(F)(F)C(F)(F)C(F)(F)C(F)(F)C(F)(F)C(F)(F)F` here?
**A.** Its AC50 is 14.1 µM (active) and 11 µM (active).

**Q.** With `O=S(=O)(O)C(F)(F)C(F)(F)C(F)(F)C(F)(F)C(F)(F)C(F)(F)F` as the molecule, how does the outcome read?
**A.** Its outcome is “inactive”.

**Q.** Which outcome does the source give for `O=S(=O)(O)C(F)(F)C(F)(F)C(F)(F)C(F)(F)F` here?
**A.** Its outcome is “inactive”.

**Q.** For `NS(=O)(=O)C(F)(F)C(F)(F)C(F)(F)C(F)(F)C(F)(F)C(F)(F)C(F)(F)C(F)(F)F`, which outcome is on record?
**A.** The outcome was “inactive”.

**Q.** For `O=C(O)C(F)(F)C(F)(F)C(F)(F)C(F)(F)C(F)(F)F`, which outcome is on record?
**A.** Its outcome is “inactive”.

**Q.** For `O=C(O)C(F)(F)C(F)(F)C(F)(F)C(F)(F)C(F)(F)C(F)(F)C(F)(F)C(F)(F)F`, which AC50 is on record?
**A.** The AC50 was 48.4 µM (active) and 51.1 µM (active).

Read-out: Matrix Metallopeptidase 3 (MMP3), MMP3 (gene 4314)
Experiment: BSK_BF4T_MMP3: BioMAP Diversity Plus: BF4T Assay for Matrix Metallopeptidase 3 (MMP3) Biomarker Activity (AID 2284271)
Details: primary human bronchial epithelial cells with fibroblasts
Outline: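 MMP-3 level read by ELISA after 24 h chemical exposure of bronchial epithelial cell/dermal fibroblast co-cultures, fitted upward relative to DMSO. Parallel cultures stained with 0.1% SRB after TCA fixation gauge overt cytotoxicity.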

**Q.** With `O=C(O)C(F)(F)C(F)(F)C(F)(F)C(F)(F)C(F)(F)C(F)(F)C(F)(F)C(F)(F)C(F)(F)F` as the molecule, how does the AC50 read?
**A.** Its AC50 is 18.5 µM (active) and 21.3 µM (active).

**Q.** Which outcome does the source give for `O=S(=O)(O)C(F)(F)C(F)(F)C(F)(F)C(F)(F)C(F)(F)C(F)(F)F` here?
**A.** Its outcome is “inactive”.

**Q.** For `O=S(=O)(O)C(F)(F)C(F)(F)C(F)(F)C(F)(F)F`, which outcome is on record?
**A.** The outcome was “inactive”.

**Q.** For `NS(=O)(=O)C(F)(F)C(F)(F)C(F)(F)C(F)(F)C(F)(F)C(F)(F)C(F)(F)C(F)(F)F`, which AC50 is on record?
**A.** Its AC50 is 52.2 µM (active) and 49.7 µM (active).

**Q.** Which outcome does the source give for `O=C(O)C(F)(F)C(F)(F)C(F)(F)C(F)(F)C(F)(F)F` here?
**A.** The outcome was “inactive”.

**Q.** With `O=C(O)C(F)(F)C(F)(F)C(F)(F)C(F)(F)C(F)(F)C(F)(F)C(F)(F)C(F)(F)F` as the molecule, how does the AC50 read?
**A.** Its AC50 is 47.4 µM (active) and 55.2 µM (active).

Read-out: Tissue plasminogen activator (tPA), PLAT (gene 5327)
Experiment: BSK_BF4T_tPA: BioMAP Diversity Plus: BF4T Assay for Tissue plasminogen activator (tPA) Biomarker Activity (AID 2284272)
Details: primary human bronchial epithelial cells with fibroblasts
Outline: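 tPA level quantified by ELISA at 24 h post-treatment in bronchial epithelial/dermal fibroblast co-cultures, gain of signal scored against DMSO baseline. Parallel cultures stained with 0.1% SRB (560 nm) to flag overt cytotoxicity.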

**Q.** With `O=C(O)C(F)(F)C(F)(F)C(F)(F)C(F)(F)C(F)(F)C(F)(F)C(F)(F)C(F)(F)C(F)(F)F` as the molecule, how does the AC50 read?
**A.** The AC50 was 34.6 µM (active) and 17.3 µM (active).

**Q.** With `O=S(=O)(O)C(F)(F)C(F)(F)C(F)(F)C(F)(F)C(F)(F)C(F)(F)F` as the molecule, how does the outcome read?
**A.** The outcome was “inactive”.

**Q.** Which outcome does the source give for `O=S(=O)(O)C(F)(F)C(F)(F)C(F)(F)C(F)(F)F` here?
**A.** Its outcome is “inactive”.

**Q.** For `NS(=O)(=O)C(F)(F)C(F)(F)C(F)(F)C(F)(F)C(F)(F)C(F)(F)C(F)(F)C(F)(F)F`, which AC50 is on record?
**A.** The AC50 was 51.4 µM (active) and 55 µM (active).

**Q.** Which outcome does the source give for `O=C(O)C(F)(F)C(F)(F)C(F)(F)C(F)(F)C(F)(F)F` here?
**A.** The outcome was “inactive”.

**Q.** Which AC50 does the source give for `O=C(O)C(F)(F)C(F)(F)C(F)(F)C(F)(F)C(F)(F)C(F)(F)C(F)(F)C(F)(F)F` here?
**A.** The AC50 was 35.6 µM (active) and 27.7 µM (active).
